Data published in PubChem BioAssay (NCATS).
Several values for one entry are separate records, joined by “and”; a condition that tells them apart may be missing. Identical values can stand only once. Inconclusive results are not listed. A call without a number means that no potency is given here. Activity calls are given as the source filed them. The call rests on the fitted dose curve; in most records, active means well fitted cell-killing curve with a large enough effect; inconclusive means small, poorly fitted or top-dose-only effect; inactive means flat fitted curve, though single readings scatter.

Experiment: qHTS of pediatric cancer cell lines to identify multiple opportunities for drug repurposing: Primary screen for BT-12 cells (AID 1347101); further: nearly all actives have a fitted effect of over 25% in size
Details: BT-12 viability, CellTiter-Glo luminescence, 48 h; series mostly up to 57.3 µM
Source text: Drug repurposing or repositioning has been offered as a strategy for drug development in oncology programs. This approach has special potential for childhood cancers and other rare or orphan diseases, where the expected return on new drug development has been a disincentive to pharmaceuticals.
In this project we exploit the poly-pharmacology of drugs to discover new indications via phenotypic screening of a panel of 19 well-characterized cell lines derived from solid tumors seen in children and adolescents. The goal is to identify approved drugs with previously unrecognized anticancer properties that has the potential to reveal new mechanisms and biological processes involved in carcinogenesis or drug resistance. We employed a titration-based paradigm (quantitative high-throughput screening or qHTS), where all compounds were tested at multiple concentrations for their effect on cell viability. Concentration-response curves (CRCs) were derived directly from the primary screen, and both potency and efficacy values were used to identify compounds with robust bioactivity profiles. We screened the NIH Chemical Genomics Center (NCGC) Pharmaceutical Collection (NPC) and Mechanism Interrogation Plate (MIPE) small molecule collections of approved and investigational compounds against these cell lines; and measured metabolically active cells after 48 hours of compound treatment as a proxy for cell viability.
Assay Submitter: Nathalia J. Martinez, National Center for Advancing Translational Sciences, National Institutes of Health, Rockville, MD, USA; email: natalia.martinez@nih.gov
[1] Shen, M et al. Quantitative high-throughput phenotypic screening of pediatric cancer cell lines identifies multiple opportunities for drug repurposing. Oncotarget 2017 Dec 19;9(4):4758-4772. PMID 29435139.
The cells were obtained from University of North Carolina (UNC), Pediatric Preclinical Testing Program (PPT), and Coriell Institute (CI).
qHTS cell viability assay:
Cells were assayed in growth media at a density of 500-1,000 cells/well. Five microliters of cells were dispensed into 1,536-well, white, solid-bottom, TC-treated plates (Greiner Bio One) using a multidrop dispenser and incubated at 37 degrees C, 5% CO2, under a humidified atmosphere for 5 hours. Twenty-three nanoliters of compounds and controls (neutral control DMSO or positive control bortezomib at final concentration of 2.3 µM) were subsequently transferred by Kalypsys pintool. For primary screens, the MIPE collection was tested at 11-point dilutions (final concentrations range from 0.78 nM to 46 µM) and the NPC collection at 8-point dilutions (final concentrations range from 0.59 nM to 46 µM). Compounds tested in follow-up screens were assayed at 11-point dilutions. Cells were incubated for 48 hours, followed by addition of 3 µL of CellTiter-Glo (Promega). After a 15 min incubation at room temperature, samples were analyzed for luminescence intensity using a ViewLux High-throughput CCD imager equipped with clear filters.
Potency means the concentration at half of the fitted maximal effect.

| SMILES | Potency |
| --- | --- |
| Nc1ncnc2c1nc(Cl)n2[C@@H]1O[C@H](CO)[C@@H](O)[C@@H]1O | inactive |
| CC(=O)O[C@]1(C(C)=O)CC[C@H]2[C@@H]3C=C(Cl)C4=CC(=O)[C@@H]5C[C@@H]5[C@]4(C)[C@H]3CC[C@@]21C | 12.3 µM (active) |
| CCn1cc(C(=O)O)c(=O)c2ccc(C)nc21 | inactive |
| COc1ccccc1N1CCN(CCCNc2cc(=O)n(C)c(=O)n2C)CC1 | inactive |
| CCn1c(C(=O)N(C2CC2)C2CC2)cc2c3c(ncn3C)c(Nc3cc(C)n(C)n3)nc21 | inactive |
| C[C@H](NC(=O)c1sccc1OCc1ccc(Cl)cc1)c1ccccc1 | 19.3 µM (active) |
| O=C(CCCCCCC(=O)Nc1ccccc1)NO | 6.92 µM (active) and 17.2 µM (active) |
| CC=CCC=CCCC(=O)[C@H]1O[C@@H]1C(N)=O | inactive |
| CC(=O)N(C)C1(c2ccccc2)CCN(CCC[C@]2(c3ccc(Cl)c(Cl)c3)CCCN(C(=O)c3ccccc3)C2)CC1 | 27.3 µM (active) |
| CC(C)(C)Cn1c(N)nc2ccc(-c3[nH]c(C(C)(C)C)nc3-c3ccc(F)cc3)nc21 | 27.3 µM (active) |
| CN1[C@@H]2CCC[C@@H]1CC(NC(=O)c1nn(C)c3ccccc13)C2 (stereo not given in full) | inactive |
| CCN1CCC[C@H]1CNC(=O)c1cc(S(N)(=O)=O)ccc1OC | inactive |
| N#CC(=C(N)Sc1ccccc1N)C(C#N)=C(N)Sc1ccccc1N | 13.7 µM (active) |
| Cc1cccc(C)c1OCC(C)N (stereo not given) | inactive |
| COc1cc(Nc2ncc(F)c(Nc3ccc4c(n3)NC(=O)C(C)(C)O4)n2)cc(OC)c1OC | inactive |
| C[N+](C)(C)CCCCCC[N+](C)(C)C | inactive |
| CN1C[C@H]2c3ccccc3Oc3ccc(Cl)cc3[C@@H]2C1 | inactive |
| CC[C@]1(O)C[C@@H]2CN(CCc3c([nH]c4ccccc34)[C@@](C(=O)OC)(c3cc4c(cc3OC)N(C)[C@H]3[C@@](O)(C(=O)OC)[C@H](OC(C)=O)[C@]5(CC)C=CCN6CC[C@]43[C@@H]65)C2)C1 | 43.7 nM (active) and 347 nM (active) |
| CCCCC1C(=O)N(c2ccccc2)N(c2ccccc2)C1=O | inactive |
| O=C1NCC2(CCN(CCc3ccccc3)CC2)O1 | inactive |

| SMILES | Potency |
| --- | --- |
| Cc1c[nH]c(C=C2C(=O)Nc3ccccc32)c1CCC(=O)O | inactive |
| COCCOC(=O)C1=C(C)NC2=C(C(=O)CC(c3ccccc3OC)C2)C1c1cccc(O)c1 (stereo not given) | inactive |
| COc1ccc(-c2coc3cc(O)cc(O)c3c2=O)cc1 | inactive |
| NS(=O)(=O)c1cccc2c1C(=O)c1cccc(O)c1C2=O | 0.273 µM (active) |
| CC/C(=C(\c1ccccc1)c1ccc(OCCN(C)C)cc1)c1ccccc1 | 27.6 µM (active) |
| COc1ccc(-c2nc(N3CCOCC3)c3sc(CN(C)c4ncc(C(=O)NO)cn4)cc3n2)cn1 | 0.0086 µM (active) |
| O=C(NCc1ccccc1)c1csc(Nc2ccncn2)n1 | 19.3 µM (active) |
| O=c1cc(-c2ccccc2)oc2cc(O)cc(O)c12 | inactive |
| COc1cccc2c1CCCC2CCCN1CCN(C2CCCCC2)CC1 (stereo not given) | 24.3 µM (active) |
| c1cc(-c2sc(-c3ccncc3)c(-c3ccncc3)c2-c2ccncc2)ccn1 | inactive |
| CN(C)CCC(c1ccccc1)c1ccccn1 (stereo not given) | inactive |
| O=C(CCc1ccc(O)cc1)c1c(O)cc(O)cc1O[C@@H]1O[C@H](CO)[C@H](O)[C@H](O)[C@H]1O | inactive |
| O=c1[nH]cnc2c1ncn2[C@H]1CC[C@@H](CO)O1 | inactive |
| C[C@@H](O)[C@H]1C(=O)N2C(C(=O)O)=C(S[C@@H]3CN[C@H](C(=O)N(C)C)C3)[C@H](C)[C@H]12 | inactive |
| CCOC1OC(=O)C[C@H]1NC(=O)[C@@H]1CCCN1C(=O)[C@@H](NC(=O)c1ccc(N)c(Cl)c1)C(C)(C)C (stereo not given in full) | 1.37 µM (active) |
| O=C(O)c1ccc(-c2cc3cccnc3c(-c3ccc4nonc4c3)n2)cc1 | 27.3 µM (active) |
| O=C1NC(=O)C(c2ccccc2)(c2ccccc2)N1 | inactive |
| CCS(=O)(=O)N1CC(CC#N)(n2cc(-c3ncnc4[nH]ccc34)cn2)C1 | inactive |
| O=C(OCC#CCSc1nnc(-c2cccc3ccccc23)o1)c1cc2ccccc2s1 | inactive |
| C[N+](C)(C)CC(=O)O | inactive |
